Growth data for 14 compounds are collected here from PubChem BioAssay (NCI).

The panel holds about 83,000 compounds, 20% with a hit somewhere; the sample as a whole holds those more often.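 In brief: 96-well plates, 48 h treatment, single concentration, percent growth endpoint.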 Unmarked numbers belong to inactive results. Calls of active or inactive are those of the source. Rule for the calls: active = growth percent below 10; inactive = the rest.

What all share (test): NCI-60 one-dose screen, 48 h (100 = growth as untreated, 0 = no growth, -100 = all killed)
Holding throughout (conditions): 10 µM unless noted

For test [1], the system named is T-47D breast.
The subject of test [2] is BT-549 breast.
Test [3] has as its system MDA-MB-435 melanoma.
The subject of test [4] is SW-620 colon.
Test [5] has as its system MCF7 breast.
Test [6] concerns HCT-116 colon.
The subject of test [7] is HCC-2998 colon.
Test [8] has as its system KM12 colon.

With `COC(=O)[C@H](Cc1cnc[nH]1)NC(=O)[C@@H](NC(=O)Nc1cc(C(F)(F)F)cc(C(F)(F)F)c1)C(C)C`, the growth in test [1] was -63.5% [100 µM] (active); in test [2] it was -90.7% [100 µM] (active); in test [3], -91.1% [100 µM] (active); in test [4], -48.2% [100 µM] (active); in test [5], -53.1% [100 µM] (active); in test [6] it was -89.5% [100 µM] (active). Besides, the figures for the growth in test [7] and in test [8] were -82.2% [100 µM] (active) and -94.6% [100 µM] (active), respectively.
With `CSc1nc(N)c2c(n1)N(C)C=NS2(=O)=O`, the growth in test [1] was 97.2%; in test [2] it was 100%; in test [3], 111%; in test [4] it was 102%; in test [5], 102%; in test [6] it was 102%. The growth is 107% in test [7] and 117% in test [8].
Take `CCOC(=O)c1cnc2c(C)cc(C)cc2c1NCCCN(C)C`: the growth is 54.5% in test [1]; 61.3% in test [2]; 32.3% in test [3]; 30.3% in test [4]; 15.1% in test [5]; 15.4% in test [6]. The growth was 29% in test [7] and 31.6% in test [8].
Consider `CC(=O)Nc1c(Cl)cc2c(c1Cl)Cc1cc([N+](=O)[O-])ccc1-2`, for which the growth was 53.4% in test [1]; 84.4% in test [2]; 81% in test [3]; 81.5% in test [4]; 27.8% in test [5]; 72.6% in test [6]. Further, the growth in test [7] was 87.4%; in test [8], 78.2%.
Turning to `CCOC(=O)C(C(=O)OCC)C1CCCCC1`, the growth in test [1] was 100%; in test [2], 104%; in test [3], 101%; in test [4], 104%; in test [5], 98.6%; in test [6], 104%. For the same compound, the growth in test [7] was 111%; in test [8], 105%.
For the compound `CCOc1cc(/C=C/C(=O)C(C(=O)/C=C/c2ccc(OC(=O)CNc3nnc(C)s3)c(OCC)c2)C(=O)CNc2nnc(C)s2)ccc1OC(=O)CNc1nnc(C)s1`, the growth in test [1] was 68.2%; in test [2], -56.2% (active); in test [3], -8.14% (active); in test [4], -64.8% (active); in test [5], -6.02% (active); in test [6], -77.7% (active). Besides, the growth in test [7] was -64.8% (active); in test [8], -64.4% (active).
Consider `O=C(Nc1ccc(Cl)cc1)Nc1nc2ccc(OC(F)(F)F)cc2o1`, for which the growth in test [1] was 41.1%; in test [2] it was 146%; in test [3], 112%; in test [4] it was 98.4%; in test [5], 76.6%; in test [6], 85%. Also, the growth in test [7] is 140%; in test [8], 68.3%.
As for `COc1ccc(C2=NN(C(C)=O)C(c3cccc(Nc4ccnc5cc(Cl)ccc45)c3)C2)cc1` (configuration not stated), the growth in test [1] was 37.5%; in test [2], 50.4%; in test [3], 41.4%; in test [4], 74.4%; in test [5], 37.4%; in test [6] it was 44.3%. The results for the growth in test [7] and in test [8] were 83.1% and 54.1%, respectively.
As for `CC[C@H]1CN2CCc3cc(OC)c(OC)cc3C2C[C@@H]1CC1NCCc2cc(OC)c(OC)cc21` (some centres not stated), the growth in test [1] was -15.1% (active); in test [2], -11% (active); in test [3], -71.2% (active); in test [4], -20.3% (active); in test [5], -2.18% (active); in test [6] it was -22.9% (active). For the same compound, the growth in test [7] is -47.8% (active); in test [8], -37.2% (active).
`C[C@H]1C(=O)N2c3ccccc3[C@@]3(O)C[C@@H](n4cnc5ccccc5c4=O)C(=O)N1[C@@H]23`: the growth is 99.1% in test [1]; 103% in test [2]; 109% in test [3]; 107% in test [4]; 98.9% in test [5]; 93.8% in test [6]. The growth in test [7] is 98.5%; in test [8], 113%.
Take `C/C(=C\CCc1ccoc1)CC/C=C(\C)CCCC1COC(=O)C1` (configuration not stated): the growth is 87.7% in test [1]; 108% in test [2]; 88.8% in test [3]; 103% in test [4]; 90.6% in test [5]; 98.2% in test [6]. In addition, the growth in test [7] is 107%; in test [8], 93.3%.
In the case of `CCOC(=O)Nc1ccc2c3c(cccc13)-c1ccccc1-2`, the growth was 58.7% in test [1]; 26.1% in test [2]; -9.66% (active) in test [3]; 14.9% in test [4]; 15.8% in test [5]; 16.6% in test [6]. Also, the values for the growth in test [7] and in test [8] were 41.2% and 18.3%, respectively.
As for `CCCCCCCCCCNCCSS(=O)(=O)O`, the growth is 88.7% in test [1]; 113% in test [2]; 62.4% in test [3]; 81.8% in test [4]; 19.2% in test [5]; 52.9% in test [6]. Further, the results for the growth in test [7] and in test [8] were 76.4% and 4.36% (active), respectively.
For the compound `CCCCCN1C(=O)CCC1=O`, the growth in test [1] was 95.5%; in test [2] it was 103%; in test [3], 102%; in test [4] it was 111%; in test [5], 98.4%; in test [6], 105%. For the same compound, the growth in test [7] is 103%; in test [8] it was 94.5%.
